Source: PubChem BioAssay AID2284162 (EPA ToxCast)
Activity calls are given as the source filed them. The calls were made as follows: active = hit-call score of the fitted dose curve at least 0.9, where 1 is the maximum; inactive = score below 0.9.

These molecules were tested against human Histamine Receptor H1, HRH1 (gene 3269) (UniProt P35367) (assay: ERF_FR_GPCR_hHRH1: Eurofins (ERF) G Protein-Coupled Receptor (GPCR) Radioligand Binding LeadHunter Assay for human Histamine Receptor H1 Antagonism, conducted at France lab site).
Description: ERF_FR_GPCR_hHRH1 is a biochemical, single-readout assay that uses extracted gene-proteins in a cell-free assay. Measurements were taken 1 hour after chemical dosing in a 96-well plate. See H1 Human Histamine GPCR Binding (Antagonist Radioligand) Assay, Cerep.ERF_FR_GPCR_hHRH1 is an assay component calculated from the ERF_FR_GPCR_hHRH1 assay. It is designed to measure radioligand binding using a type of binding reporter as detected by scintillation counting with radiometry technology.Data from the assay component ERF_FR_GPCR_hHRH1 was analyzed at the assay endpoint, ERF_FR_GPCR_hHRH1, in the positive analysis fitting direction relative to DMSO as the negative control and baseline of activity. Using a type of binding reporter, loss-of-signal activity can be used to understand changes in binding as they relate to gene HRH1. To generalize the intended target to other relatable targets, this assay endpoint is annotated to the gpcr intended target family, where the subfamily is histamine.
Human cells are incubated for 60 minutes at room temprature with [3H]pyrilamine ligand (1 nM) and Pyrilamine as control inhibitor. Test Sample Requirements: Minimum for 1) Screen: 60 ul of 10 mM stock -OR- 1 mg (pre-weighed) for 10 uM final testing. 2) Dose Response: 90 ul of 10 mM stock -OR- 1 mg (pre-weighed) for a top concentration at 10 uM.

human Histamine Receptor H1, HRH1 (gene 3269), sequence (P35367 whole entry, looked up): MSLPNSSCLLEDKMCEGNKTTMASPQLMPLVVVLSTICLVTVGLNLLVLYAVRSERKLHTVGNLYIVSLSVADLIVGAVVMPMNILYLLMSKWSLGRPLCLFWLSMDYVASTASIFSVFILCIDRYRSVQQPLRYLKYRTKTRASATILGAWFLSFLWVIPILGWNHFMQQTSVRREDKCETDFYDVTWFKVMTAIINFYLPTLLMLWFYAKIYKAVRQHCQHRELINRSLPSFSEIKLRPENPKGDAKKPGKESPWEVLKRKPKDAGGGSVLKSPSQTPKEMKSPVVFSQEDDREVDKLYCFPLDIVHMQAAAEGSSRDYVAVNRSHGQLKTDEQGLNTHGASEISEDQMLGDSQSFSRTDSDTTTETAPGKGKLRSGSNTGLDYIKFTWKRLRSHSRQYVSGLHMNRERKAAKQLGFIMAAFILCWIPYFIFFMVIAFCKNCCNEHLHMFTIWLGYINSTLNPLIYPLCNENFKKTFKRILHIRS

Row | Structure (SMILES) | AC50
1 | O=C(/C=C/c1ccc(O)cc1)CC(=O)/C=C/c1ccc(O)cc1 | 1460 nM (active)
